Reference: PubChem BioAssay AID1851 (National Center for Advancing Translational Sciences (NCATS), 2009)
The whole screen tested about 16,000 compounds, of which about 4,000 (25%) were called active. Another 26% or so got no clear call; they are omitted. Only a sample is shown. Values without a mark were called inactive. The call rests on the fitted dose curve; in most records, active means well fitted curve in the direction sought with a large enough effect; inconclusive means small, poorly fitted or top-dose-only effect, or effect the other way; inactive means no such curve, though single readings can be large or run the other way. Peptide text beside a SMILES is read from it.

target: Cytochrome P450 2C9 (Homo sapiens) (UniProt P11712); experiment: Cytochrome panel assay with activity outcomes; conditions: recombinant CYP, pro-luciferin dealkylation, luminescence, p450-cyp2c9; series mostly up to 57.1 µM
Sequence (P11712 whole entry, looked up): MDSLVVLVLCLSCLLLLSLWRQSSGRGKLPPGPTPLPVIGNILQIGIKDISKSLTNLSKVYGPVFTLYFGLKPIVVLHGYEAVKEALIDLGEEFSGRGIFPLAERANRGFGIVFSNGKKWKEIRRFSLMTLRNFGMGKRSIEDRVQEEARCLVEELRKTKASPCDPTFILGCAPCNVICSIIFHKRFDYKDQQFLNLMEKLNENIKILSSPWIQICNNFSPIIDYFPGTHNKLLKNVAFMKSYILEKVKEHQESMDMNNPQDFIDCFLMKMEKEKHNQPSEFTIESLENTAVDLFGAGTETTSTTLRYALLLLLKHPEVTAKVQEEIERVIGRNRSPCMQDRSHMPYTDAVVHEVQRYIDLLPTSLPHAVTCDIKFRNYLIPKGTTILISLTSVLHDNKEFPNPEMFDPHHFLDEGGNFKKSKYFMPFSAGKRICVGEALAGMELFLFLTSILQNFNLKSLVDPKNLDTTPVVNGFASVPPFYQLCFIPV
On the % scale 0 is the no-effect control and ±100 the full control effect.

Row | Structure (SMILES) | activity, negative = inhibition | AC50
1 | CS(=O)(=O)Nc1cccc(-c2nc(N3CCNCC3)c3ccccc3n2)c1 | -1.92% [at 2.29 µM] | 
2 | C[C@@H]1[C@H]2CC[C@@H]3[C@@H]4CC=C5C[C@@H](N(C)C)CC[C@]5(C)[C@@H]4CC[C@@]32CN1C |  | inactive
3 | O=C(NCCc1c[nH]c2ccccc12)[C@@H]1C[C@H]1[C@@H](NP(=O)(c1ccccc1)c1ccccc1)c1ccccc1 |  | 0.251 µM (active)
4 | CN(C)C(=O)c1ccc(-c2nc(-n3ccnc3)c3ccccc3n2)cc1 | -0.507% [at 2.29 µM] | 
5 | CCCC/C=C/C(NC(=O)c1ccc(-c2ccccc2)cc1)c1ccccc1 (stereo unspecified) |  | inactive
6 | O=C(NC(=S)Nc1cccc(Cl)c1N1CCCCC1)c1ccco1 |  | 5.01 µM (active)
7 | Cn1c(=O)c2c(ncn2C[C@@H](O)CO)n(C)c1=O |  | inactive
8 | COCCNc1ncnc2ccc(-c3ccoc3)cc12 | 0.323% [at 2.29 µM] | 
9 | CCCC[C@@H]1CN2[C@H](c3ccc(Br)cc3)[C@@H](C)CC[C@H]2C(=O)O1 | -13.2% [at 11.4 µM] | 
10 | FC(F)(F)c1ccccc1-c1cncnc1NCCN1CCOCC1 | -5.4% [at 2.29 µM] | 
11 | O=C(COc1ccc(Cl)cc1)N1CCN(Cc2ccc3c(c2)OCO3)CC1 | -34.1% [at 25.6 µM] | 
12 | CC(=O)[C@H]([C@@H](c1ccccc1)N1CCOCC1)N1CCOCC1 | -15.9% [at 11.4 µM] | 
13 | O=C(Nc1cccc(C(F)(F)F)c1)c1n[nH]c(Cn2cncn2)n1 |  | 4.47 µM (active)
14 | CCc1ccc(C2=Nn3c(nnc3-c3cccs3)SC2)cc1 |  | 7.08 µM (active)
15 | CC1(C)CCC=[N+]1[O-] |  | inactive
16 | CCCC(C(=O)Nc1nccs1)c1ccccc1 (stereo unspecified) |  | 12.6 µM (active)
17 | O=C(O)[C@@H](c1ccccc1)[C@@H](C(=O)O)c1ccccc1 | 0.327% [at 11.4 µM] | 
18 | CN(C)C(=O)c1ccc(-c2ccc3ncnc(NCc4ccccc4)c3c2)cc1 | 13.4% [at 2.29 µM] | 
19 | O=C(NCC1CCC(C(=O)O)CC1)OCc1ccccc1 (stereo unspecified) |  | inactive
20 | O=C(c1csnn1)N1CCC2(CC1)CN(c1ccncc1)C2 |  | 2.51 µM (active)
21 | c1ccc(CNc2ccnc(-c3cccnc3)n2)cc1 | -12.1% [at 2.29 µM] | 
22 | Cc1ccc(OCCOCCn2ccnc2)c(Br)c1 |  | 0.501 µM (active)
23 | COc1ccc(O[C@H]2C=C[C@@H](c3ccccc3)O[C@H]2COC(=O)CC/C(C)=N/OCC[C@@H]2C=C[C@H](OC(C)=O)[C@H](COC(C)=O)O2)cc1 |  | 3.98 µM (active)

Row | Structure (SMILES) | activity, negative = inhibition | AC50
24 | Cn1cc(C(=O)OCC2CCN(CCNS(C)(=O)=O)CC2)c2ccccc21 |  | inactive
25 | CC(C)(C)c1cc2c(O)c(c1)Cc1cc(C(C)(C)C)cc(c1O)Cc1cc(C(C)(C)C)cc(c1O)Cc1cc(C(C)(C)C)cc(c1O)Cc1cc(C(C)(C)C)cc(c1O)Cc1cc(C(C)(C)C)cc(c1O)Cc1cc(C(C)(C)C)cc(c1O)Cc1cc(C(C)(C)C)cc(c1O)C2 | -3.37% [at 11.4 µM] | 
26 | CC1(C)OC(=O)NC1=O | 1.46% [at 25.6 µM] | 
27 | Cn1c(=O)c2[nH]c(SCc3ccccn3)nc2n(C)c1=S |  | 3.16 µM (active)
28 | Cc1cccc(CNc2ccnc(-c3ccc(C(=O)N(C)C)cc3)n2)c1 | -11.3% [at 2.29 µM] | 
29 | COC(=O)N1CCC2(CC1)CN(c1ccc(-c3ccccc3)cc1)C2 |  | inactive
30 | O=C(O)c1nnsc1COCc1ccccc1 | -2.96% [at 11.4 µM] | 
31 | CCc1ccc(C(CC(=O)c2ccc(Cl)cc2)C(=O)O)cc1 (stereo unspecified) |  | 10 µM (active)
32 | CC(C)[C@]1(Cl)CC[C@@H]2[C@]3(C)CCC[C@@](C)(C(=O)O)[C@H]3C[C@H](Cl)[C@@]2(Cl)[C@H]1Cl | -25.3% [at 11.4 µM] | 
33 | O=C(O)c1cccnc1Nc1cccc(C(F)(F)F)c1 | -12.1% [at 25.6 µM] | 
34 | CN(C)CCCn1c2ccccc2c2cnccc21 | 4.43% [at 11.4 µM] | 
35 | CCn1c(=O)[nH]c2cc(Cl)c(Cl)cc21 |  | inactive
36 | COc1ccccc1CCn1c(=O)c(-c2ccc(Cl)cc2)nc2cncnc21 |  | 3.98 µM (active)
37 | COc1cc(/C=C(/C#N)c2nc3ccccc3[nH]2)ccc1OCC(=O)Nc1ccccc1C |  | 3.16 µM (active)
38 | Cc1c(C(=O)NCCC2=CCCCC2)cccc1[N+](=O)[O-] |  | inactive
39 | COc1ccc(NC(=O)N2CCCC3(CCN(C(=O)c4ccco4)CC3)C2)cc1 |  | inactive
40 | CC(=O)N[C@H](c1ccccc1)[C@@]1(C)C[C@@H]1[C@@H](C)C(=O)Nc1ccc2ccccc2c1 |  | 10 µM (active)
41 | NCCOB(c1ccccc1)c1ccccc1 |  | inactive
42 | Cc1ccccc1-n1nc2c(c1NC(=O)c1ccc(S(=O)(=O)N(C)C)cc1)CSC2 |  | 2.82 µM (active)
43 | CCCCN=c1sc(C(=O)OC)cc(=O)n1CCCC |  | inactive
44 | Cc1cc(C)c(C)c(S(=O)(=O)ON2C(=O)c3ccccc3C2=O)c1C |  | inactive
45 | O=C(O)[C@@H]1CCCNC1 |  | inactive
46 | O=C(c1csnn1)N1CCC2(CCCN(c3ccc(-c4ccccc4)cc3)C2)CC1 |  | inactive

Row | Structure (SMILES) | activity, negative = inhibition | AC50
47 | COc1cccc([C@H](O)Cn2cc(-c3ccc(CON=C(C)C)cc3)nn2)c1 | -13.3% [at 11.4 µM] | 
48 | Cc1cc2cc(C)c3nnc(SCC(=O)NCc4ccc5c(c4)OCO5)n3c2cc1C |  | inactive
49 | CCc1nc(N2CCC3(CC2)OCCO3)c2nnn(Cc3ccccc3Cl)c2n1 |  | 11.2 µM (active)
50 | C[C@]12CC[C@H]3c4ccc(O)cc4CC[C@@H]3[C@H]1CC[C@@H]2OC(=O)CCC1CCCC1 | 17.9% [at 11.4 µM] | 
51 | CC(=O)n1nc(-c2ccco2)nc1N |  | inactive
52 | CCOc1cccc(/C(O)=C2/C(=O)C(=O)N(Cc3cccnc3)C2c2ccco2)c1 (stereo unspecified) |  | 1.58 µM (active)
53 | COc1ncc2nc(-c3ccccc3)c(=O)n(-c3ccccc3)c2n1 |  | inactive
54 | CC1(C)OC(C(N)=O)C(C(N)=O)O1 (stereo unspecified) |  | inactive
55 | CCOC(=O)N1CCN(C(=O)c2ccc(NC(C)=O)cc2)CC1 |  | inactive
56 | CC(C)Cn1c(-c2ccc(Cl)cc2)cnc1SCC(=O)N1CCOCC1 |  | 14.1 µM (active)
57 | C=C1CC[C@H](O)C/C1=C/C=C1\CCC[C@]2(C)[C@H]1CC[C@H]2[C@@H](C)/C=C\[C@@H](C)C(C)C |  | inactive
58 | CC(=O)N[C@@H](CC(=O)O)C(=O)N[C@@H](CCC(=O)O)C(=O)O (Ac-Asp-Glu-OH) |  | inactive
59 | O=C(NC(=S)Nc1ccc2c(c1)OCO2)c1ccccc1 |  | 3.98 µM (active)
60 | O=[N+]([O-])c1cccc(-c2nc(-c3ccccc3)c(-c3cccs3)[nH]2)c1 |  | inactive
61 | Cn1cnc2c(NC3CCCC3)ncnc21 |  | inactive
62 | O=C(CSc1nc2ccccc2s1)N1c2ccccc2Sc2ccc(C(F)(F)F)cc21 |  | 3.55 µM (active)
63 | COC(=O)[C@@]1(Cc2ccccc2)[C@H]2c3cc(C(=O)N4CCCC4)n(Cc4ccc(C(F)(F)F)nc4)c3C[C@H]2CN1C(=O)c1ccccc1 |  | 5.01 µM (active)
64 | CCN=C1NN=C(c2ccc(C)cc2)CS1 |  | 6.31 µM (active)
65 | CO[C@@H]1COC(=O)C/C=C\[C@@H](C)COC(=O)[C@H](COCc2ccccc2)NC(=O)C/C=C\[C@H]1C | -9.13% [at 11.4 µM] | 
66 | CC1(C)CC2(CCO1)OC(=O)CC2C(=O)NCCc1ccccc1 (stereo unspecified) |  | inactive
67 | CC(C)(C)NS(=O)(=O)c1ccc(NS(=O)(=O)c2ccc(F)cc2)cc1 |  | 0.2 µM (active)
68 | COC(=O)C(C(=O)OC)C(C[N+](=O)[O-])c1ccc(OC)c(OC)c1 (stereo unspecified) |  | inactive
69 | CCCC[C@@H]1C[C@H]1C(NC(=O)c1cccs1)c1ccc(-c2ccccc2)cc1 (stereo partly specified) |  | 1.58 µM (active)

Row | Structure (SMILES) | activity, negative = inhibition | AC50
70 | Nc1nc(-c2cc(-c3cccc4ccccc34)nc(N)n2)cc(-c2cccc3ccccc23)n1 | 10.6% [at 11.4 µM] | 
71 | Cc1cnc(CNc2cc(-c3ccoc3)ncn2)cn1 | 10.6% [at 2.29 µM] | 
72 | COc1cc2ccccc2cc1C(=O)Nc1ccc(S(=O)(=O)Nc2cc(C)on2)cc1 |  | 12.6 µM (active)
73 | CCC/C=C(\CCC)C(NC(=O)Cc1ccccc1)c1ccc(C(=O)OC)cc1 (stereo unspecified) |  | 10 µM (active)
74 | C[N+]1(C)CCC(OC(=O)C(c2ccccc2)c2ccccc2)CC1 |  | inactive
75 | Nc1nc(-c2cccc([N+](=O)[O-])c2)cc(-c2cc(-c3cccc([N+](=O)[O-])c3)nc(N)n2)n1 | 20.9% [at 11.4 µM] | 
76 | O=C1NCC2(CCN(CCc3ccccc3)CC2)O1 |  | inactive
77 | NC(=O)c1ccc[n+](CC(=O)OCCC23CC4CC(CC(C4)C2)C3)c1 |  | inactive
78 | Cn1cc(-c2nc3cnc(N4CCOCC4)nc3n(CCC#N)c2=O)c2ccccc21 |  | inactive
79 | Cc1cc(N=Cc2c(CO)cnc(C)c2O)c(N=Cc2c(CO)cnc(C)c2O)cc1C.[Zn] | -15.6% [at 11.4 µM] | 
80 | CCC1(C)CC(CCNS(=O)(=O)c2ccc(C)cc2)(c2ccc(C)cc2)CCO1 (stereo unspecified) |  | 5.62 µM (active)
81 | COc1cccc(-c2cc(NCc3cnc(C)cn3)ncn2)c1 | 6.07% [at 2.29 µM] | 
82 | CS(=O)(=O)N1CCCC(C(=O)N2CCc3ccccc3C2)C1 (stereo unspecified) |  | inactive
83 | COc1ccc2oc(C(=O)c3ccccc3)c(N)c2c1 |  | 11.2 µM (active)
84 | COCCNC(=O)COc1ccc(Oc2ccccc2)cc1 |  | 0.316 µM (active)
85 | CC[C@]1(O)C[C@@H]2CN(CCc3c([nH]c4ccccc34)[C@](C(=O)OC)(c3cc4c(cc3OC)N(C)[C@H]3[C@](O)(C(=O)OC)[C@@H](C(=O)OC)[C@@]5(CC)C=CCN6CC[C@@]43[C@@H]65)C2)C1 |  | inactive
86 | CC(C)(C)c1onc(OCP(=O)(O)O)c1C[C@@H](N)C(=O)O |  | inactive
87 | CC(=O)OC[C@@H]1O[C@@H](O/N=C2/C[C@@H](O)[C@@H](O)[C@@H]3[C@H]4C(=O)N(c5ccc(F)cc5F)C(=O)[C@@H]4CC[C@@H]23)[C@H](OC(C)=O)[C@H](OC(C)=O)[C@@H]1OC(C)=O | 18.5% [at 11.4 µM] | 
88 | Cc1cc(C)n(-c2ccc(F)cc2)c(=O)c1C(=O)O |  | inactive
89 | Cc1cccc(-n2ncc3c(Nc4c(C)n(C)n(-c5ccccc5)c4=O)ncnc32)c1 |  | inactive
90 | COc1ccc(-c2nc(-c3ccccc3)c(-c3cc([N+](=O)[O-])ccc3C)[nH]2)cc1O |  | 10 µM (active)
91 | NCCNS(=O)(=O)c1cccc2cnccc12 |  | inactive
